The nature of the assay: NCI Yeast Anticancer Drug Screen. Data for the sgs1 strain (AID 173).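 Also: 0% = growth of vehicle-only control cultures.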 The note with it: S. cerevisiae sgs1 mutant, stronger effect = higher value. On the procedure: Growth inhibition of yeast strains with defined genetic alterations is measured as a screen for potential anti-cancer activity. Selected strains with alterations in DNA damage repair or cell cycle control were exposed to compounds and growth inhibition was measured relative to vehicle treated controls. The strain used in this assay is sgs1

About 79,000 compounds went through this panel and 15% of them were active in at least one assay; those are over-represented in the sample as a whole. A number with no mark means an inactive call. Active and inactive are the calls of the source. Rule as the data show it: active = growth inhibition above about 70%; inactive = the rest.

Among the data in PubChem BioAssay (NCI) are growth inhibition values, retold here.

On to `CO[C@@]1([C@@H](Cl)c2ccccc2)C(=O)N(C)/C(=C\c2ccccc2)C(=O)N1C`, for which the growth inhibition reads like this: (at 1.2 µM) -2%; (at 3.7 µM) -3%; (at 11.0 µM) -1%; (at 33.0 µM) 35%; (at 100.0 µM) 82% (active).

As for `O=C1c2ccccc2-c2ccc(N=Cc3ccccc3)cc21`, the growth inhibition is, setting by setting: (at 1.2 µM) -13%; (at 3.7 µM) -11%; (at 11.0 µM) -4%; (at 33.0 µM) 19%; (at 100.0 µM) 86% (active).

Take `Cc1c2cc[n+](CCO)cc2c(C)c2c1[nH]c1ccc(O)cc12`: the growth inhibition is, setting by setting: (at 1.2 µM) 18%; (at 3.7 µM) 19%; (at 11.0 µM) 17%; (at 33.0 µM) 25%; (at 100.0 µM) 42%.

Turning to `O=C1c2ccccc2C(=O)c2c(O)c(NCCNCCO)cc(O)c21`, the growth inhibition is -4% (at 1.2 µM); 12% (at 3.7 µM); 48% (at 11.0 µM); 93% (active) (at 33.0 µM); 94% (active) (at 100.0 µM).

On to `NC(CCCCCCCCCCCCC(N)C(=O)c1ccccc1)C(=O)c1ccccc1` (stereo not given), for which the growth inhibition runs as follows: (at 1.2 µM) -5%; (at 3.7 µM) -7%; (at 11.0 µM) 82% (active); (at 33.0 µM) 96% (active); (at 100.0 µM) 95% (active).

Regarding `COc1c2c(c3c(c1CCC(=O)O)OC(C)(C)C=C3)OC(C)(C)C=C2`, the growth inhibition reads like this: (at 1.2 µM) 0%; (at 3.7 µM) 4%; (at 11.0 µM) 20%; (at 33.0 µM) 59%; (at 100.0 µM) 98% (active).

`O=C1c2ccccc2C(=O)c2sc(Nc3ccccc3Cl)nc21`: the growth inhibition is -6% (at 1.2 µM); 16% (at 3.7 µM); 82% (active) (at 11.0 µM); 99% (active) (at 33.0 µM); 97% (active) (at 100.0 µM).

As for `N#CCCC1C(C#N)C2(Cl)CC1(Cl)C(Cl)=C2Cl` (stereo not given), the growth inhibition (at 1.2 µM) was 22%; the growth inhibition (at 3.7 µM) is 18%; the growth inhibition (at 11.0 µM) is 20%; the growth inhibition (at 33.0 µM) was 64%; the growth inhibition (at 100.0 µM) is 99% (active).
